The list is a sample of the results.
aSyn UTR act: Activators via SNCA 5'UTR binding, MLPCN. alpha-synuclein 5'UTR reporter, activators screen. activity score, % (tested at 7.5 µM), hits read low. 7.1% of 300,000 active; in the data active = activity score below about -60%
An asterisk follows results filed as active.

SMILES	aSyn UTR act
COc1ccc(/C(N)=N/OC(=O)CSc2ccccc2)cc1	-162*
O=c1c2ccccc2nc2c3ccccc3cnn12	-172*
COc1ccc(-c2cn3cc(Cl)ccc3n2)cc1OC	-239*
Cc1ccc(NC(=O)Nc2cccc(C)n2)c(C)c1	-104*
O=C(/C=C/Nc1ccc([N+](=O)[O-])cc1)c1ccc(Br)cc1	-74*
C/C(=N\NC(=O)c1ccc2c(c1)OCCO2)c1ccccc1	73
Cc1c(C(=O)Nc2cccnc2Cl)oc2ccccc12	-181*
Cc1ccc(NC(=O)c2ccc(NCCN)c([N+](=O)[O-])c2)cc1	-99*
O=C(NCCC1=CCCCC1)c1ccc([N+](=O)[O-])cc1	-147*
N#CC(c1cccc(Cl)c1)c1ccc2c(C(F)(F)F)cc(C(F)(F)F)nc2n1 (stereo not drawn)	97
CC(=O)N1CCC(=NNc2nc3ccccc3[nH]2)CC1	-66*
COCCn1c(C)cc(C(=O)CSc2nc3ccccc3c(=O)[nH]2)c1C	-152*
O=C(Nc1ccc2oc(-c3cccc4ccccc34)nc2c1)c1ncn[nH]1	-184*
Nc1ccc(C#Cc2ccc3sc4ccccc4c(=O)c3c2)cc1	-190*
Cc1ccccc1-c1nnc(-c2ccccc2C)o1	-145*
CCCCN(C)C(=O)CCC(=O)Nc1ccc2nc(N3CCOCC3)cc(C)c2c1	-76*
COc1cc(/C=C2\Oc3cc(O)ccc3C2=O)ccc1O	-194*
COc1ccc(C2=NN(CN3C(=O)C(=O)c4ccccc43)C(c3ccc(C)cc3)C2)cc1 (stereo not drawn)	-116*
CCOc1ccc(NC(=O)/C=C/c2ccccc2)c([N+](=O)[O-])c1	-147*
N#C/C(=C1/CCCCCN1)c1nc2ccccc2[nH]1	-127*
Cc1ccc(-c2nnc(N(C)C(=O)c3cccnc3)s2)cc1	-76*
Cc1oc(C(C)(C)C)cc1C(=O)Nc1ccc(C(=O)O)cc1	-93*
O=C(NCc1ccc2c(c1)OCO2)c1ccccc1Cl	-100*
O=C(CSc1nnc(-c2ccc(Br)cc2)o1)Nc1cccc(C(=O)O)c1	98
COc1cc(C(=O)N=c2sc3ccccc3n2C)cc(OC)c1OC	-103*
SMILES	aSyn UTR act
CN(C)c1ccc(NC(=O)c2ccc3nc[nH]c3c2)cc1	-126*
O=C(NCc1cccnc1)Nc1ccc2c(c1)OCO2	-63*
Cc1ccc(/C=c2/sc3n(c2=O)CCCN=3)o1	-143*
CC(C)(C)c1ccc(NC(=O)CC2(C(F)(F)F)OCCO2)cc1	-112*
CCOC(=O)C1=C(CSc2nc(-c3ccccc3)ccc2C#N)OC(N)=C(C#N)C1c1ccccc1 (stereo not drawn)	-103*
COc1ccc(/C=C/C(=O)c2ccoc2)cc1	-62*
COc1cc(NC(=O)C/C(C)=N/NC(=O)c2cccs2)c(OC)cc1Cl	-153*
C=CCNC(=O)C1CCN(c2nc(C)cc(-c3ccccc3)n2)CC1	-97*
CC(C)c1ccc(NC(=O)NN2CCOCC2)cc1	-98*
O=C(c1ccccc1)c1c[nH]c2cc3c(cc2c1=O)OCCO3	-67*
O=C(Nc1ccc(Cl)cc1)Nc1ccon1	-129*
Cc1ccc(C(=O)CCC2CCCC2=O)cc1 (stereo not drawn)	-100*
CCCOC(=O)/C(=C\C=C\c1ccco1)NC(=O)c1ccccc1	-86*
CCOC(=O)c1c(C)[nH]c(N=Nc2ccc(OC)cc2)c1C	-249*
Cc1sc2ncnc(N=Nc3c(O)[nH]c4ccccc34)c2c1C	-141*
O=C(Nc1ccc(N2CCOCC2)c(Cl)c1)c1ccc(Br)o1	-253*
Cn1c(=O)c(C(=O)NCc2ccccc2)c(O)c2ccccc21	-74*
O=C(Nc1nc2ccccc2s1)c1ccc(Cl)s1	-170*
CC1CCN(C(=O)c2ccc3c(Cl)c4c(nc3c2)CCCC4)CC1	-71*
Cc1ccc(C(=O)CN2C(=O)c3ccccc3S2(=O)=O)cc1	109
Oc1[nH]c2ccc(Br)cc2c1N=Nc1ccc(C(F)(F)F)cn1	-68*
Cc1occc1-c1nnc(SCC(=O)Nc2nc(C(C)(C)C)cs2)o1	-111*
Cc1nc(SCC(=O)Nc2ccc3c(c2)OCO3)c(C#N)c2c1CCCC2	-140*
Cc1nnc(Nc2ccc3c(c2)OCO3)c2ccccc12	-80*
Cc1ncc(CO)c(/C=N/Nc2ccc(C(F)(F)F)cn2)c1O	88
SMILES	aSyn UTR act
C=CCNc1nc(-c2ccc(OC)cc2OC)cs1	-321*
COc1ccc(OC)c(Cc2nnc(CCC(=O)N3CCN(C4CCCC4)CC3)o2)c1	-74*
CN(C)c1ccc(NC(=S)NC(=O)/C=C/c2ccc(Cl)cc2)cc1	-219*
Nc1nonc1-n1nnc(C(=O)N/N=C/c2ccc(OCc3ccccc3)cc2)c1CN1CCCCC1	-112*
Clc1ccc(CSc2ccc(-c3ccco3)nn2)cc1	-165*
COc1cccc(NC(=O)c2ccc(NC(=O)C(C)(C)C)cc2)c1	-189*

Source: PubChem
